Experiment [1] in a line: NCI Yeast Anticancer Drug Screen. Data for the rad50 strain (AID 155).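 Also: 0% = growth of vehicle-only cultures of the same strain.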 The conditions noted are these: S. cerevisiae rad50 strain growth inhibition, active compounds read high; at 50.0 µM unless noted. A digest of the protocol: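 A DNA repair-deficient yeast mutant serves as the test organism; compound-induced growth inhibition is calculated against vehicle-treated cells.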
A short description of experiment [2]: NCI Yeast Anticancer Drug Screen. Data for the mec2-1 strain (AID 157). To be noted: S. cerevisiae mec2-1 strain, active compounds read high; at 50.0 µM unless noted. In a few lines: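 Cells of the genetically defined mec2-1 yeast strain are incubated with test compound. Inhibition of growth is calculated against vehicle-treated controls.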
The nature of experiment [3]: NCI Yeast Anticancer Drug Screen. Data for the sgs1 mgt1 strain (AID 161).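 Also: 0% = growth of cultures given vehicle only.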 The conditions noted are these: S. cerevisiae sgs1 mgt1 strain, active compounds read high; at 50.0 µM unless noted. A digest of the protocol: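 Mutant yeast exposed to compound; growth scored against vehicle-only wells.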
Experiment [4] can be described thus: NCI Yeast Anticancer Drug Screen. Data for the cln2 rad14 strain (AID 165).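 Also: 0% = growth equal to vehicle treated cultures.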 To be noted: S. cerevisiae cln2 rad14 strain, active compounds read high; at 50.0 µM unless noted. In a few lines:
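The screen exposed genetically defined yeast (cln2 rad14) to test compounds and scored growth inhibition relative to vehicle-treated controls.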

The nature of experiment [5]: NCI Yeast Anticancer Drug Screen. Data for the bub3 strain (AID 167). To be noted: S. cerevisiae bub3 mutant strain, active compounds read high; at 50.0 µM unless noted. In a few lines:
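Inhibition values come from growth of compound-treated mutant yeast normalised to vehicle-treated controls.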

Experiment [6] in a line: NCI Yeast Anticancer Drug Screen. Data for the mlh1 rad18 strain (AID 175). The conditions noted are these: S. cerevisiae mlh1 rad18 strain growth inhibition, active compounds read high; at 50.0 µM unless noted. In a few lines: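 Compound-treated yeast growth, normalised to vehicle controls. Strain bears defined DNA repair mutations.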

Molecules are shown by their SMILES. About 79,000 compounds went through this panel and 15% of them were active in at least one assay; those are over-represented in the sample as a whole. Values without a mark were called inactive. The source made the active and inactive calls. Rule as the data show it: active = growth inhibition above about 70%; inactive = the rest. Where a SMILES comes first, the peptide text is derived from it. The star is where a group is joined. Cbz = O=C(OCc1ccccc1)*; Boc = CC(C)(C)OC(=O)*; tBu = CC(C)(C)*

For `NCCS(=O)(=O)O`, the growth inhibition in experiment [1] is 1.8%; in experiment [2], 8.7%; in experiment [3], 7.7%; in experiment [4] it was 19.8%; in experiment [5], -5.6%; in experiment [6] it was -6.95%.
In the case of `Oc1cc(O)c2cc(O)c(-c3ccc(O)c(O)c3)[o+]c2c1`, the growth inhibition in experiment [1] was 11.4%; in experiment [2], 2.2%; in experiment [3] it was 23.4%; in experiment [4], 4.1%; in experiment [5], 31.1%; in experiment [6], 28.1%.
As for `C=C(CC(O)(C(F)(F)F)C(F)(F)F)CC(O)(C(F)(F)F)C(F)(F)F`, the growth inhibition was 64.8% in experiment [1]; 94.5% (active) in experiment [2]; 63.9% in experiment [3]; 65.6% in experiment [4]; 95% (active) in experiment [5]; 95% (active) in experiment [6].
In the case of `N#C/C(=C1/c2cc([N+](=O)[O-])ccc2-c2c1cc([N+](=O)[O-])cc2[N+](=O)[O-])N1CCCCC1`, the growth inhibition in experiment [1] is -25.4%; in experiment [2], -5.3%; in experiment [3], 2.5%; in experiment [4], -17.8%; in experiment [5] it was -22.8%; in experiment [6] it was -13.7%.
For the molecule `O=C1c2ccccc2C(=O)C1c1ccc2ccccc2n1`, the growth inhibition was 7.85% in experiment [1]; -7.95% in experiment [2]; 3.35% in experiment [3]; 2.6% in experiment [4]; 7.05% in experiment [5]; -7.95% in experiment [6].
In the case of `c1nc2nc(N3CCOCC3)nc(N3CCOCC3)c2[nH]1`, the growth inhibition in experiment [1] was 11.8%; in experiment [2], -0.8%; in experiment [3], 23.9%; in experiment [4], 8.45%; in experiment [5], -17.9%; in experiment [6], 8.7%.
For the molecule `CCCCCCC/C=C/C1CC(=O)OC1=O` (centres undefined), the growth inhibition in experiment [1] is 18.4%; in experiment [2], 11.2%; in experiment [3] it was 9.55%; in experiment [4], 7.05%; in experiment [5], 4.05%; in experiment [6], 29.6%.
In the case of `O=P(O)(O)OP(=O)(O)O`, the growth inhibition in experiment [1] was -15.3%; in experiment [2] it was -15.1%; in experiment [3], -2.4%; in experiment [4] it was -12.1%; in experiment [5], -54.6%; in experiment [6], 25.8%.
`CC(OC(C)(C)C)C(NC(=O)C(CCCCNC(=O)OC(C)(C)C)NC(=O)C(Cc1c[nH]c2ccccc12)NC(=O)C(Cc1ccccc1)NC(=O)OCc1ccccc1)C(=O)NC(Cc1ccccc1)C(=O)O` (centres undefined) (Cbz-FWK(Boc)T(tBu)F-OH; configuration not given here): the growth inhibition in experiment [1] was -10.3%; in experiment [2], -16.6%; in experiment [3], -24.2%; in experiment [4], 24.4%; in experiment [5] it was 1.3%; in experiment [6], -19.4%.
For `O=CNc1cccnc1C1OCCO1`, the growth inhibition in experiment [1] is 4.85%; in experiment [2] it was 5.85%; in experiment [3], 2%; in experiment [4], -13.3%; in experiment [5], -4.75%; in experiment [6], 7.65%.
With `Cn1nc(-c2ccccc2)c(C(=O)/C=C/c2ccccc2)c(N2CCCCC2)c1=O`, the growth inhibition was -27.9% in experiment [1]; -11.6% in experiment [2]; -11.5% in experiment [3]; 3% in experiment [4]; 27% in experiment [5]; -27.8% in experiment [6].
On to `CC1(C)COC(c2ccc3c(c2)OCO3)N1` (centres undefined), for which the growth inhibition in experiment [1] was 0.5%; in experiment [2] it was -8.45%; in experiment [3] it was -5.7%; in experiment [4], -19.6%; in experiment [5], -9.75%; in experiment [6], 0.6%.
For the molecule `CC(C)(C)[Si](C)(C)OCC1OC(n2cnc3c(=O)[nH]cnc32)CC1O` (centres undefined), the growth inhibition is 0.35% in experiment [1]; 6.2% in experiment [2]; 3.2% in experiment [3]; 8% in experiment [4]; 44% in experiment [5]; -7.85% in experiment [6].
On to `CCOc1ccc(NC(N)=O)cc1`, for which the growth inhibition was -44.5% in experiment [1]; -9.85% in experiment [2]; -14.5% in experiment [3]; -3.7% in experiment [4]; -2.55% in experiment [5]; 15.2% in experiment [6].
Turning to `O=C1C2(c3ccccc3)CCC1(c1ccccc1)C(c1ccccc1)=C2c1ccccc1`, the growth inhibition in experiment [1] is 40.1%; in experiment [2], 26.9%; in experiment [3] it was 7.25%; in experiment [4], 23.9%; in experiment [5], 3.05%; in experiment [6], 37.5%.
For the molecule `C=C(C)[C@H]1C=C[C@@H](OC(=O)c2cccnc2)[C@@]23CO[C@@](C)([C@H](OC(=O)c4cccnc4)[C@@]4(OC(C)=O)C[C@H](C)[C@H](OCCC)[C@@H]4[C@H]2OC(C)=O)[C@H]13`, the growth inhibition was -11.2% in experiment [1]; -6.1% in experiment [2]; 27.4% in experiment [3]; 35.4% in experiment [4]; 22.6% in experiment [5]; 79.8% (active) in experiment [6].
On to `CC(=O)OCC1OC(n2c(Br)nc3c(=O)[nH]c(N)nc32)C(OC(C)=O)C1OC(C)=O` (centres undefined), for which the growth inhibition was -1.5% in experiment [1]; 4.3% in experiment [2]; 0.8% in experiment [3]; -14.8% in experiment [4]; -10.2% in experiment [5]; 5.6% in experiment [6].
As for `C[Si](C)(CCl)N([Si](C)(C)CCl)[Si](C)(C)CCl`, the growth inhibition is 13.1% in experiment [1]; 8.55% in experiment [2]; 0.7% in experiment [3]; -19.7% in experiment [4]; -2.6% in experiment [5]; -10.1% in experiment [6].
On to `CC1=C(C(=O)Nc2ccccc2)C(c2ccccc2Cl)C(C(=O)Nc2ccccc2)=C(C)N1`, for which the growth inhibition in experiment [1] was 14.8%; in experiment [2] it was -0.35%; in experiment [3], -6.25%; in experiment [4] it was 14.4%; in experiment [5], -11.7%; in experiment [6], 6.65%.

Source of the values: PubChem BioAssay (NCI).
